Screening data deposited in PubChem by several laboratories.
A selection: hits, their analogues and other compounds. The true share with any hit is near 22%.
CYP2C9 act = activators of human CYP2C9. P11712. recombinant CYP2C9, luciferin-H conversion, luminescence; hits give high values; factor 1 = untreated enzyme, 0 = blocked. activation factor at 5 µM. 96,000 tested, 1.4% active;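 active = activation factor of 2 or more for CYP2C9 at a 5 µM dose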;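 note: 0 = sulfaphenazole-blocked wells and 1 = vehicle-only wells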
Target sequence (P11712 whole entry, looked up): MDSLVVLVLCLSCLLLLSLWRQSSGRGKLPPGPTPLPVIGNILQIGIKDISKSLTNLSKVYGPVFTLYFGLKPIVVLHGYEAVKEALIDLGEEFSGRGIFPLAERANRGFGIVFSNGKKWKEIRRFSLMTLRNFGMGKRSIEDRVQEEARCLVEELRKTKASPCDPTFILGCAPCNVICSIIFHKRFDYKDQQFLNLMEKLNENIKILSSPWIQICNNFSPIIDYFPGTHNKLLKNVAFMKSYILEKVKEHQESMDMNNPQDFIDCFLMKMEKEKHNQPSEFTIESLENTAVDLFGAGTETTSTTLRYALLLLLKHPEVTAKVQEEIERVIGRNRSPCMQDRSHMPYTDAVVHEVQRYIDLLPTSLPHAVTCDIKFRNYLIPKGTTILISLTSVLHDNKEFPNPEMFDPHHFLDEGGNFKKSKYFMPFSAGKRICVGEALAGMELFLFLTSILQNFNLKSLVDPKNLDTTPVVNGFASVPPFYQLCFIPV
E-sel TNF inh = TNF alpha driven E-selectin expression inhibition; HUVEC TNFa-induced E-selectin immunofluorescence, high content; inhibition, % at 2 µM; 120,000 tested, 0.71% active;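 active = inhibition above the batch mean plus 3 SD, and confirmed as a hit on visual image review, cut at about 43% in these data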;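 note: 0% = TNF-stimulated DMSO wells and 100% = unstimulated control wells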
CYP2C19 inhib = inhibitors of human CYP2C19. P33261. CYP2C19 Supersomes, luciferin-H EGE luminescence, 30 min. inhibition, % at 5 µM. 96,000 tested, 21% active. AID 778;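 active = CYP2C19 inhibition above a set limit at 5 µM in the primary screen, cut at about 50% in these data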;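 note: plate controls were negative control wells for no effect and 2.5 mM tranylcypromine positive control for full effect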
CYP2C9 inhib = human CYP2C9 inhibition. P11712. 96,000 tested, 20% active. AID 777. CYP2C9 Supersomes, luciferin-H conversion, luminescence. inhibition, % at 5 µM;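 active = blocking of liver enzyme CYP2C9 beyond about 50% at 5 µM, limit read from the data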
cytoskel mod = cytoskeleton assembly modification; HUVEC TNFa F-actin phalloidin imaging, high content; inhibition, % at 2 µM; AID 836; 91,000 tested, 0.18% active;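 active = inhibition above the batch mean plus 3 SD and confirmed as a hit by visual image inspection, cut at about 30% in these data, passing the limit was not always enough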
CYP2C19 act = increases human CYP2C19 enzyme activity | P33261 | activation factor at 5 µM | 96,000 tested, under 10 active | recombinant CYP2C19, luciferin-H EGE luminescence; hits give high values; 0 = fully inhibited enzyme, 1 = untreated enzyme;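 active = activation factor of at least 2 at 5 µM in the primary screen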;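 note: 0 = wells with 2.5 mM tranylcypromine and 1 = vehicle-only wells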
Active calls of the source: *.

CN(C)c1ccnc(-n2cccc2/C=N/OCc2cccc(F)c2)c1C#N was read as CYP2C9 act 0.5, E-sel TNF inh -1, CYP2C19 inhib 97*, CYP2C9 inhib 46, cytoskel mod -7 and CYP2C19 act 0.
c1ccc2c(c1)OCC(c1nnc3n1-c1ccccc1SC3)O2 (stereo not drawn) was read as CYP2C9 act 0.2, CYP2C19 inhib 96*, CYP2C9 inhib 85*, cytoskel mod 6 and CYP2C19 act 0.
`Cc1ccc(NC(=S)N/N=C/c2ccc([N+](=O)[O-])s2)cc1` gave E-sel TNF inh -5.
`O=C(COC(=O)c1cccs1)NCc1ccco1` gave CYP2C9 act 0.8, CYP2C19 inhib 70*, CYP2C9 inhib 20 and CYP2C19 act 0.3.
For O=S(=O)(CCCc1ccccc1)c1ncn[nH]1 the results were CYP2C9 act 0.6, E-sel TNF inh -8, CYP2C19 inhib 44, CYP2C9 inhib 40, cytoskel mod -11 and CYP2C19 act 0.6.
For COC(=O)c1cccc(OCC(O)Cn2cnc3cc(C)c(C)cc32)c1 (stereo not drawn) the results were CYP2C9 act 0.7, E-sel TNF inh 1, CYP2C19 inhib 41, CYP2C9 inhib 33, cytoskel mod -18 and CYP2C19 act 0.6.
Screening CCOC(=O)c1ccc(NC(=O)CN2CCN(CCN=CC3=C(O)CC(C)(C)CC3=O)CC2)cc1 returned E-sel TNF inh -12.
Cc1ccc(S(=O)(=O)/C(C#N)=C/c2c(N3CCN(C)CC3)nc3c(C)cccn3c2=O)cc1 was read as CYP2C9 act 0.2, CYP2C19 inhib 9, CYP2C9 inhib 85*, cytoskel mod 14 and CYP2C19 act 0.9.
`Cc1ccc(-c2nc3ccccc3[nH]2)cc1NC(=O)/C=C/c1ccco1` gave CYP2C9 act 0.2, E-sel TNF inh -5, CYP2C19 inhib 47, CYP2C9 inhib 79*, cytoskel mod -12 and CYP2C19 act 0.5.
For COc1ccc(S(=O)(=O)N(C)CC(=O)NCc2cccnc2)cc1C the results were CYP2C9 act 1.8, E-sel TNF inh 3, CYP2C19 inhib 80*, CYP2C9 inhib -84, cytoskel mod -12 and CYP2C19 act 0.2.
`Cc1c(NC(=O)C(C)NCC2CCCO2)c(=O)n(-c2ccccc2)n1C` (stereo not drawn) gave CYP2C9 act 1.1, E-sel TNF inh 16, CYP2C19 inhib 4, CYP2C9 inhib -7, cytoskel mod -19 and CYP2C19 act 1.
Screening Cn1c(SCC(=O)NCc2ccc3c(c2)OCO3)nc2scc(-c3cccs3)c2c1=O returned CYP2C9 act 0.2, E-sel TNF inh -14, CYP2C19 inhib 23, CYP2C9 inhib 80*, cytoskel mod -53 and CYP2C19 act 0.8.
For CCc1ccc2c(CN3CCc4cc(OC)c(OC)cc4C3)cc(=O)oc2c1 the results were E-sel TNF inh -15.
Screening Cc1nn(Cc2ccc(Cl)cc2)c(C)c1NC(=O)c1noc2c1CCc1ccccc1-2 returned CYP2C9 act 1.1, E-sel TNF inh -8, CYP2C19 inhib -1, CYP2C9 inhib -8, cytoskel mod -16 and CYP2C19 act 1.
Screening CCCCn1c(Cc2ccccc2)nnc1SCC(=O)N1CCOCC1 returned E-sel TNF inh 16 and cytoskel mod 13.
Screening Cc1[nH]c2ccccc2c1CCO returned CYP2C9 act 1.2, E-sel TNF inh -1, CYP2C19 inhib 12, CYP2C9 inhib -23, cytoskel mod 0 and CYP2C19 act 0.9.
COc1cccc(OCCCN2CCN(S(=O)(=O)c3ccc(NC(C)=O)cc3)CC2)c1 was read as CYP2C9 act 0.2, E-sel TNF inh -36, CYP2C19 inhib 86*, CYP2C9 inhib 80*, cytoskel mod -17 and CYP2C19 act 0.1.
Screening CCOC(=O)/C(C#N)=C\c1ccc(N2CCN(C)CC2)cc1 returned CYP2C9 act 0.7, CYP2C19 inhib 4, CYP2C9 inhib 28, cytoskel mod 21 and CYP2C19 act 1.
`Cc1cccc(NCc2ccccc2O)c1` gave CYP2C9 act 0.5, E-sel TNF inh -16, CYP2C19 inhib 92*, CYP2C9 inhib 51*, cytoskel mod 8 and CYP2C19 act 0.1.
`S=c1[nH]nc(-c2ccncc2)n1/N=C/C(Cl)=C\c1ccccc1` gave E-sel TNF inh 37.
`COc1c2ccoc2nc2c(OC)c(O)ccc12` gave E-sel TNF inh -9.
COc1ccc(OC)c(NS(=O)(=O)c2ccc(N3CCCC3=O)cc2)c1 was read as CYP2C9 act 0.8, CYP2C19 inhib 95*, CYP2C9 inhib 19, cytoskel mod -9 and CYP2C19 act 0.1.
CCCCCOc1ccc(C2C(C(C)=O)=C(C)Nc3ncnn32)cc1OC (stereo not drawn) was read as CYP2C9 act 0.5, E-sel TNF inh 6, CYP2C19 inhib 15, CYP2C9 inhib 54*, cytoskel mod -16 and CYP2C19 act 0.8.
`O=C(CSc1nc2c(sc3ccccc32)c(=O)n1CCc1ccccc1)NCc1ccco1` gave CYP2C9 act 0.5, E-sel TNF inh -10, CYP2C19 inhib 42, CYP2C9 inhib 52*, cytoskel mod 7 and CYP2C19 act 0.6.
`Cc1nn(-c2ccccc2)c2c1C1(C(=O)N3c4c(cccc41)C(C)CC3(C)C)C(C#N)=C(N)O2` (stereo not drawn) gave CYP2C9 act 0, E-sel TNF inh -3, CYP2C19 inhib 76*, CYP2C9 inhib 97*, cytoskel mod 3 and CYP2C19 act 0.2.
`COc1ccccc1NC(=O)C1=C(C)N(c2ccccc2)C(=S)NC1c1cccc(C(F)(F)F)c1` (stereo not drawn) gave CYP2C9 act 0, E-sel TNF inh 21, CYP2C19 inhib 92*, CYP2C9 inhib 96*, cytoskel mod 2 and CYP2C19 act 0.1.
`FC(F)Oc1cccc2cccnc12` gave E-sel TNF inh -21 and cytoskel mod 4.
CNc1nc(-c2ccc(Cl)cc2)cs1 was read as CYP2C9 act 0.8, E-sel TNF inh -29, CYP2C19 inhib 60*, CYP2C9 inhib 25 and CYP2C19 act 0.4.
For COc1ccc(/C=N/OC(=O)Nc2ccccc2)cc1[N+](=O)[O-] the results were E-sel TNF inh 10.
For CC1=CC(C)C2C(=O)N(c3ccccc3)NC(=O)C2C1 (stereo not drawn) the results were E-sel TNF inh -1.
For CNc1nc(Cl)nc(NC(C)(C)C)n1 the results were CYP2C9 act 2.7*, E-sel TNF inh 20, CYP2C19 inhib 14, CYP2C9 inhib -173, cytoskel mod 16 and CYP2C19 act 0.9.
